Source: PubChem BioAssay
Unmarked numbers belong to inactive results.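 Rule for the calls: active = RAM network inhibition above 8.4% in each of two replicates, 3 SD over the compound average; inconclusive = above 8.4% inhibition in only one replicate; inactive = 8.4% inhibition or less in each replicate.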

Assay: RAM signaling pathway blockade in yeast – S. cerevisiae, Pdr1DBD-CYC8 efflux-inhibited sensitized strain, primary screen (AID 1298);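 note: 0% = DMSO untreated cells without growth and 100% = 10 µM 1-NA-PP1 full growth; higher means more yeast growth rescued from 5-FOA killing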
Details: S. cerevisiae cbk1-as DSE1-URA3 strain, 5-FOA growth OD615, 2 d; at 50 µM; stronger effect = higher value

Compared with `CC1(C)CC(=O)C=C(NCCCNC2CCCCC2)C1`, `COC(=O)C1C(=O)C=C(N2CCOCC2)CC1(C)C` (configuration not stated) is higher in RAM network inhibition: 1.72% for the first, 1.92% for the second.

Compared with `Cc1cc(Nc2ccc(F)cc2)n2nc(C)nc2n1`, `C=CCn1c(C)nc2c(c1=O)c1nc3ccccc3nc1n2-c1ccc(C)cc1` is higher in RAM network inhibition: 0.55% for the first, 4.86% for the second.

Compared with `Cc1cc(C(=O)N2CCN(C(c3ccccc3)c3ccccc3)CC2)on1`, `O=C(c1cc(-c2cccc(O)c2)on1)N1CCc2ccccc2C1` is lower in RAM network inhibition: 3.7% for the first, -2.99% for the second.

Going from `COc1cccc(C2NC(CCSC)(C(=O)O)C3C(=O)N(C(C)C)C(=O)C23)c1O` (configuration not stated) to `CC(C)c1ccccc1NC(=O)CCCC(=O)O`, the RAM network inhibition rises from -1.51% to 2.42%.

Going from `CC1CC(C)CN(S(=O)(=O)c2cccc3cccnc23)C1` (configuration not stated) to `Cc1ccc(-c2nc(CS(=O)(=O)CC(=O)N3CC(C)CC(C)C3)c(C)o2)cc1` (configuration not stated), the RAM network inhibition rises from 1.83% to 3.8%.

First: COc1ccc(NS(=O)(=O)c2ccc3c(c2)oc(=O)n3C)c(OC)c1
Second: COc1ccc(-n2c(Cn3c(=O)sc4ccccc43)nnc2SCC(=O)N2CCCC2)cc1
The RAM network inhibition of the first is higher: 9.99% for the first, 3.39% for the second.

First: CCc1ccc(C2CC(c3ccccc3)Nc3nc(N)nn32)cc1 (configuration not stated)
Second: Cc1cccc(-n2c(CNC(=O)c3ccccc3)nnc2SCC(=O)Nc2nccs2)c1
The RAM network inhibition of the first is higher: 5.98% for the first, 5.7% for the second.

First: COc1cccc(-c2csc(NC(=O)C3CC3)n2)c1
Second: COC(=O)c1ccccc1NC(=O)Cn1cc2c(n1)CCC(C)C2 (configuration not stated)
The RAM network inhibition of the first is lower: 1.49% for the first, 3.66% for the second.

Going from `CCC(C)N1C(=O)CCC1C(=O)NCc1ccc2c(c1)OCO2` (configuration not stated) to `CCOCCCNC(=O)C(NC(=O)C1CCC(=O)N1)c1ccc(C)cc1` (configuration not stated), the RAM network inhibition rises from 4.46% to 5.24%.

Going from `C=CCSC1=C(C#N)C(c2ccc(OCC)cc2)CC(=O)N1` (configuration not stated) to `CC(C)N(CCc1ccncc1)C(=O)Nc1ccc(Cl)c(Cl)c1`, the RAM network inhibition falls from 4.8% to 3.94%.

Going from `CCc1nnc(NC(=O)CSc2nnc(Cc3cccn3C)n2C)s1` to `CC(=O)c1ccc(N2CCN(C(=O)c3cc4c(=O)n(C)c5ccccc5c4n3C)CC2)cc1`, the RAM network inhibition rises from 1.19% to 2.91%.
